Seven compounds from PubChem BioAssay can be followed below.

By inhibition is commonly meant the relative decrease from the control value, in per cent. A word on the viability: it is the share of living cells, or the viability signal relative to a control.

The target of assay [1] is 6-phosphogluconate dehydrogenase, decarboxylating (Homo sapiens) (UniProt P52209). Kind of assay: inhibition of human phosphogluconate dehydrogenase – biochemical, recombinant enzyme, NADPH absorbance, primary screen (AID 1159550). Particulars: recombinant 6PGD, NADPH absorbance 341 nm; at 10 µM; stronger effect = higher value.
Sequence of 6-phosphogluconate dehydrogenase, decarboxylating (Homo sapiens) (P52209 whole entry, looked up): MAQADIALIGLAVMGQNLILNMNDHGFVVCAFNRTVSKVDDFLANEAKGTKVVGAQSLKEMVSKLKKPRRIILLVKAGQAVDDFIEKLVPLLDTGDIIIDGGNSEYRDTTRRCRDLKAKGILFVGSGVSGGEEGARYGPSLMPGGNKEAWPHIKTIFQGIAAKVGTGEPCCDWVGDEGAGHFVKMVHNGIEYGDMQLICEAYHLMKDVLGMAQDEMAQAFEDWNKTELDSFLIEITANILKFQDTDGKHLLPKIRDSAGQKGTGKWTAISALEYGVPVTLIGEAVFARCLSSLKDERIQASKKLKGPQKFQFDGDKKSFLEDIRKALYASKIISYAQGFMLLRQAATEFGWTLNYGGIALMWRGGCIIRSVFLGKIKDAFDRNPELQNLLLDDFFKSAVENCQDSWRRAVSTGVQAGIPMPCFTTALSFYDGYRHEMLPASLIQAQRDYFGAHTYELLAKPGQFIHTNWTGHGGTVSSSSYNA
A short description of assay [2]: EMT-state selective cytotoxicity in co-culture – imaging, PC-3E GFP, TEM4-18 mCherry, primary screen (AID 1345086;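 active = compounds killing one labelled cell type while sparing the other, by normalised counts and ratio limits, not self-fluorescent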;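 for all read-outs here: cells exposed to compound for 72 h before imaging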;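 for red/green cell ratio (normalised): normalised mesenchymal count divided by normalised epithelial count so high means epithelial killing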). Particulars: PC-3E GFP / TEM4-18 mCherry co-culture, imaging cell counts, at 1 µM; for red/green cell ratio (normalised): actives lie on both sides, counts scaled to control wells, 1 = unselective.
The target of assay [3] is Mitogen-activated protein kinase 7 (Homo sapiens) (UniProt Q13164). Description: Gal4-ERK5 driven luciferase induction – cell-based, HTS, primary screen (AID 1508626;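 active = luciferase signal above three times the same-plate solvent-only control wells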;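 note: luciferase driven by Gal4-ERK5 fusion binding five Gal4 sites before minimal TATA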). Particulars: HeLa Gal4-ERK5 transactivation, 18 h, at 5 µM, stronger effect = higher value.
Sequence of Mitogen-activated protein kinase 7 (Homo sapiens) (Q13164 whole entry, looked up, the tested form may be a part): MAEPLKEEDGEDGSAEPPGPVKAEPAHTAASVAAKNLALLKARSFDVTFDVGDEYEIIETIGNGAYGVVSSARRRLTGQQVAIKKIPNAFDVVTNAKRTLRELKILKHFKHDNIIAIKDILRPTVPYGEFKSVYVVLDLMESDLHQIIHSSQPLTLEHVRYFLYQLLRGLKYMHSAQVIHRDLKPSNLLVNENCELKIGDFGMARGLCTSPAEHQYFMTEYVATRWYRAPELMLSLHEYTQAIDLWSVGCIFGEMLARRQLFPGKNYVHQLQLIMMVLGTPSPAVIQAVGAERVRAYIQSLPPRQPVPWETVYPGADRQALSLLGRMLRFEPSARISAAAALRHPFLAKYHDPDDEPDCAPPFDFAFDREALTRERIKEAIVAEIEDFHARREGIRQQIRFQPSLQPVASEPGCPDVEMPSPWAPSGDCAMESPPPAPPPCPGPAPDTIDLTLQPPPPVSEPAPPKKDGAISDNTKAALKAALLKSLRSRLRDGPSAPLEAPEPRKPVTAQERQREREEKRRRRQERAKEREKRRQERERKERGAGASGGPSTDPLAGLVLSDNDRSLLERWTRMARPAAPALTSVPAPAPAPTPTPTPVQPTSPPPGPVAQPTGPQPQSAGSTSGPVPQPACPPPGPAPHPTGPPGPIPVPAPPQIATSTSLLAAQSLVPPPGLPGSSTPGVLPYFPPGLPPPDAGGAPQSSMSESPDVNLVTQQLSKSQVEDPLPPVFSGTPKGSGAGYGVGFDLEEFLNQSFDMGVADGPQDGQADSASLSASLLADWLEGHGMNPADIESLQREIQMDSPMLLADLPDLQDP
Assay [4] can be described thus: blockers of polyQ-driven CASP3 activation – cell-based (AID 1583). Conditions: polyglutamine-induced caspase-3 activation, cell assay; stronger effect = higher value;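 tested at 10 µM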.
The nature of assay [5]: yeast 75Q aggregation reduction – 75Q-TubU reporter (AID 1593). Conditions: Yeast 75Q polyglutamine aggregation reporter.
Assay [6] is described as follows: restoration of touch response, mutant HTT neurons – whole organism, C. elegans mechanosensory neurons, N-terminal huntingtin (AID 1599). Conditions: C. elegans polyQ-huntingtin mechanosensory neurons, stronger effect = higher value.
Assay [7] can be described thus: blockers of cytochrome c efflux from mitochondria – biochemical, purified mitochondria (AID 1603).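 Note: mouse liver mitochondria challenged with calcium chloride; signal normalized to the plate average as 100%.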 Conditions: stronger effect = lower value.
A short description of assay [8]: polyglutamine aggregate formation blockers (AID 1604). Particulars: polyglutamine-induced protein aggregation inhibition assay; stronger effect = higher value; tested at 2.5 µM.
The nature of assay [9]: glutamate transport activators, MN-1 cells, MN-1 cell line (AID 1612).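 Note: tested at 1 µM final; 0% = mean of DMSO vehicle wells on each plate; positive means more glutamate uptake than control and negative means less.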 Particulars: MN-1 motor neuron cells, stronger effect = higher value.
Assay [10] in a line: 75Q-TubH aggregate inhibition, S. cerevisiae, yeast (AID 1616). Particulars: S. cerevisiae 75Q-TubH polyglutamine aggregation suppression; stronger effect = higher value.
Assay [11] in a line: P. berghei load reduction in hepatocytes – cell-based, HepG2, luciferase luminescence, HepG2 viability, primary screen (AID 624349; in the data active = parasite load remaining mostly below about 12%, no sharp cut-off; inactive = mostly above about 10%;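 note: 100% = mean of DMSO negative control wells on the same plate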). Particulars: P. berghei liver stage in HepG2, luciferase luminescence, concentration not given here; parasite load remaining: stronger effect = lower value; viability: measured here: HepG2 viability without parasites.
Assay [12] is described as follows: viability loss in pontine glioma line – cell-based, SU-DIPG-XVII, MIPE5.0, CellTiter-Glo, qHTS, dose response (AID 1347060; cut-off not given, nearly all actives have AC50 up to about 26 µM). Particulars: CellTiter-Glo ATP luminescence.
Assay [13] can be described thus: viability loss in pontine glioma line – cell-based, JHH-DIPG-1, MIPE4.0, CellTiter-Glo, qHTS, dose response (AID 1347062; cut-off not given, nearly all actives have AC50 up to about 27 µM). Conditions: JHH-DIPG-1 viability, CellTiter-Glo ATP luminescence.
The nature of assay [14]: viability loss in pontine glioma line – cell-based, SU-DIPG-IV, MIPE4.0, CellTiter-Glo, qHTS, dose response (AID 1347063; cut-off not given, nearly all actives have AC50 up to about 30 µM;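 note: compound exposure lasted 48 hours before the viability readout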). Conditions: CellTiter-Glo ATP luminescence.
Assay [15] can be described thus: JHH-DIPG-1 glioma cell viability, MIPE5.0 library, CellTiter-Glo luminescence, qHTS (AID 1347067; cut-off not given, nearly all actives have AC50 up to about 26 µM;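 note: cells exposed to compound for 48 hours before readout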). Conditions: JHH-DIPG-1 glioma viability, CellTiter-Glo ATP luminescence. Background: ATP-based viability assays read luminescence as a measure of living cells.
Assay [16] can be described thus: viability loss with induced miR-34 in A549 – imaging, A549 dox-inducible miR-34, nuclei and caspase counts, primary screen (AID 1347080;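 active = compounds whose cell count with miR-34 switched on is under 0.7 times the count with it off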). Particulars: A549 miR-34 inducible, Hoechst nuclei count, 48 h.
Assay [17] can be described thus: galactose survival enhancers in mitochondrial complex I cybrids – cell-based, galactose medium, ATP luminescence, primary screen (AID 1645843;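 active = z-score of at least 1.8 in each of two replicates, scored against plate mean and spread of sample wells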;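 note: positive z means more ATP and so rescue of galactose-driven cybrid death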). Particulars: complex I mutant cybrid cells, 72 h, stronger effect = higher value.
Where [18] appears, read: measured here: epithelial PC-3E GFP cell survival.
[19] abbreviates: measured here: mesenchymal TEM4-18 mCherry cell survival.

“And” between values parts separate entries of the source, which are not always exact repeats. Equal values may be shown once. Inconclusive results are not listed. For some assays here: Entries with a potency or affinity are not part of this list. The source made the active and inactive calls.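 Rule for the calls, unless noted: active = at least 20% inhibition of 6-phosphogluconate dehydrogenase activity; inactive = the rest.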

For the compound `Nc1nc2ncc(=O)[nH]c2c(=O)[nH]1`, the inhibition in assay [1] was -1.84% (inactive). Besides, in assay [2], the red/green cell ratio (normalised) is 1.01 (inactive). Besides, the normalised cell number in [2] (setting [18]) was 1.17; in assay [2] (setting [19]) it was 1.18. Further, the luciferase signal in [3] was 56 AU (inactive).
Turning to `COc1cc(C)c2c(=O)cc(-c3ccccc3)oc2c1`, the inhibition in assay [4] was 15.2%; in [1] it was 5.95% (inactive). This compound showed a score in [5] of -1.86. This compound also showed a rescue above control in assay [6] of 16.3. Moreover, in assay [7], the cytochrome c release ratio is 1.19. In [8], the inhibition of aggregation was found to be 86.2%. For the same compound, in assay [9], the glutamate uptake change was -16.6%. This compound also registered an aggregation suppression score in assay [10] of -0.775. Further, the red/green cell ratio (normalised) in assay [2] is 0.85 (inactive). For the same compound, the normalised cell number in [2] (setting [18]) amounted to 1.28; in assay [2] (setting [19]), 1.09.
In the case of `COc1cc(OC)c2ccc(=O)oc2c1`, the inhibition was -1.21% in [4] and 9.07% (inactive) in [1]. Also, the score in assay [5] was determined as 0.96. This compound yielded a rescue above control in assay [6] of 0.64. The cytochrome c release ratio in assay [7] is 0.64. Besides, in assay [8], the inhibition of aggregation was 96.2%. For the same compound, the glutamate uptake change in assay [9] was -7.62%. The compound further showed an aggregation suppression score in assay [10] of 0.869. Moreover, in [11], the parasite load remaining was 128% (inactive). Further, in [11], the viability was found to be 69.7%. Moreover, in assay [2], the red/green cell ratio (normalised) was 1.1 (inactive). Besides, the values for the normalised cell number in assay [2] (setting [18]) and in [2] (setting [19]) were 0.96 and 1.05, respectively. Further, in [3], the luciferase signal is 64 AU (inactive).
As for `CCOC(=O)C1=C(O)C(=O)N(Cc2ccccc2)C1`, the inhibition in assay [1] is -9.58% (inactive). In addition, the compound was called inactive in assay [12], in assay [13], in assay [14] and in assay [15]. The fold change in assay [16] (stronger effect = lower value, cell number ratio, induced over uninduced) was 0.926 (inactive) and 0.964 (inactive); in assay [16] (measured here: relative caspase fold change +Dox/-Dox), 1.46 and 1.07. For the same compound, the cell count in [16] (measured here: total cells with miR-34 induction, stronger effect = lower value) was 9870 and 8960; in assay [16] (measured here: total cells without miR-34 induction) it was 10700 and 9300. Also, the z-score in assay [17] was 0.685 (inactive) and -0.055 (inactive).
In the case of `NC1(C(=O)O)CCCC1`, the inhibition in [4] is 20.1%; in assay [1], -12.6% (inactive). The compound also had a score in [5] of 1.21. This compound also had a rescue above control in assay [6] of -10.9. In assay [7], the cytochrome c release ratio is 4.67. Also, the inhibition of aggregation in [8] worked out at 81.6%. Moreover, the glutamate uptake change in assay [9] was 2.91%. The same compound came in with an aggregation suppression score in [10] of 1.57. In addition, the parasite load remaining in assay [11] is 96.4% (inactive). Further, the viability in assay [11] turned out to be 69.9%. Further, in assay [2], the red/green cell ratio (normalised) is 0.86 (inactive). The normalised cell number in assay [2] (setting [18]) was determined as 1.24; in assay [2] (setting [19]) it was 1.06. Further, the luciferase signal in assay [3] was 76 AU (inactive).
Consider `O=C(O)CCCN1C(=O)c2cccc3cccc(c23)C1=O`, for which, in assay [1], the inhibition was -3.59% (inactive). In addition, the red/green cell ratio (normalised) in [2] is 0.82 (inactive). The normalised cell number in assay [2] (setting [18]) was determined as 1.29; in [2] (setting [19]), 1.06. In addition, the luciferase signal in [3] was 48 AU (inactive).
As for `CC(=O)c1c(O)c(C)c(O)c2c1OC1=CC(=O)C(C(C)=O)C(=O)C12C` (stereo unspecified), the inhibition is 59.1% in assay [4] and -11.1% (inactive) in [1]. The compound also had a score in assay [5] of 0.79. Further, the rescue above control in [6] worked out at 1.6. Besides, the cytochrome c release ratio in assay [7] turned out to be 0.98. In assay [8], the inhibition of aggregation is -17%. Further, in assay [9], the glutamate uptake change is -5.26%. In assay [10], this compound showed an aggregation suppression score of 0.354. Moreover, in assay [2], the red/green cell ratio (normalised) is 0.89 (inactive). The normalised cell number in [2] (setting [18]) was 1.06; in assay [2] (setting [19]), 0.94. In addition, the luciferase signal in [3] was 80 AU (inactive).
